Source: PubChem BioAssay (several laboratories)
Sampled rows, rich in hits. Any-hit rate of the full collection: about 4.5%.
Gli-Sufu antag: blocks Gli-Sufu signaling in a luciferase reporter | AID 588413 | 340,000 tested, 0.74% active | inhibition, % at 5 µM | Sufu-KO-LIGHT fibroblasts, Gli luciferase reporter luminescence;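 active = inhibition above about 55%, limit read from the data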
aSyn 5UTR inh: 5' untranslated region of α-synuclein, MLPCN primary screen | alpha-synuclein 5'UTR reporter, inhibitor activity | inhibition, % (tested at 7.5 µM) | 300,000 tested, 0.82% active | AID 1813; in the data active = inhibition above about 60%;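 note: H4 neuroglioblastoma cells stably carrying SNCA 5'UTR luciferase fusion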
Jurkat NFkB inh: lowers PMA/ionomycin-induced NF-kB signal in Jurkat cells; inhibition, % at 4 µM; AID 435003; PMA/ionomycin-induced NF-kB luciferase reporter, luminescence; 330,000 tested, 0.53% active; in the data active = inhibition above about 50%
CSC inhib: cancer stem cell inhibition. 300,000 tested, 1.1% active. inhibition, % at 7.5 µM. AID 2717. cancer stem cell-like cells viability, luminescence; in the data active = inhibition above about 75%; tested in HMLE shEcad cells
697 NFkB inh: lowers PMA/ionomycin-induced NF-kB signal in 697 B cells. 697 B-cell NF-kB luciferase reporter, 16 h. inhibition, % at 4 µM. AID 435022. 330,000 tested, 0.33% active; in the data active = inhibition above about 35%
Mdm2-MdmX inh: inhibitors of human Mdm2/MdmX interaction. SaOS-2 split-luciferase Mdm2/MdmX complementation, luminescence. inhibition, % at 8 µM. AID 485346. 330,000 tested, 3% active;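 active = inhibition of at least 50% at 8 µM in the primary screen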
Gli antag conf: confirmation of Gli-SUFU pathway antagonists; 2,500 tested, 40% active; Sufu-KO-LIGHT cells, Gli luciferase reporter, luminescence; shares compounds with Gli-Sufu antag; inhibition, % at 5 µM;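 active = mean inhibition at 5 µM reaching about 45%, limit read from the data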
Gli cytotox: cytotoxicity counter-screen for Gli-SUFU antagonists | shares compounds with Gli-Sufu antag | Sufu-KO-LIGHT cells cytotoxicity, ATP luminescence | cytotoxicity, % at 5 µM | 2,500 tested, 32% active;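 active = mean cytotoxicity at 5 µM above about 25%, limit read from the data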;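 note: cells exposed to compound overnight for roughly 16 to 18 hours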
Wnt3a counter: Wnt3a reporter inhibition counter-screen; shares compounds with Gli-Sufu antag; 2,500 tested, 20% active; Wnt-LIGHT cells, Wnt3a-driven luciferase reporter, luminescence; inhibition, % at 6.25 µM; AID 651995;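 active = mean inhibition above about 25%, limit read from the data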
Large screens that a line does not name were inactive (follow-up assays come after a bar, where shown).

CCCC1CC(C(=O)NC(C(C)Cl)C2OC(SC)C(O)C(O)C2O)N(C)C1 (centres undefined)	none
Oc1ccc2ccccc2c1/C=N/c1nccs1	none
CCCCNCCCOc1ccc(C)cc1Br	Gli-Sufu antag 67.3 | Gli antag conf inactive | Gli cytotox inactive | Wnt3a counter inactive
O=C1C2C3C=CC(C3=C(c3ccccc3)c3ccccc3)C2C(=O)N1CCO (centres undefined)	none
CCOCCCn1c(SCc2nc3ccccc3s2)nc2ccccc2c1=O	none | Gli antag conf inactive | Gli cytotox inactive | Wnt3a counter inactive
CC(C)OCCCNc1ncnc2c1[nH]c1ccccc12	Gli-Sufu antag 63.7 (no result: CSC inhib) | Gli antag conf 59.1 | Gli cytotox 39.8 | Wnt3a counter inactive
CCC(CC)COC(=O)C1=C(C)NC(=O)NC1c1cccc([N+](=O)[O-])c1 (centres undefined)	Gli-Sufu antag 62.0 | Gli antag conf inactive | Gli cytotox inactive | Wnt3a counter inactive
Cc1cccc(NS(=O)(=O)c2ccc(NS(=O)(=O)c3cccs3)cc2)c1	none (no result: Gli-Sufu antag)
CCOc1ccccc1NC(=S)Nn1cnnc1	none
CCOC(=O)N1CCN(C(=O)c2ccc3nc(N4CCCCC4)sc3c2)CC1	none
O=C(N[C@@H]1C/C=C\C[C@@H](CC(=O)N(CCO)Cc2ccccc2)C(=O)NCCOC1=O)OCC1c2ccccc2-c2ccccc21	none (no result: aSyn 5UTR inh, CSC inhib) | Gli antag conf 48 | Gli cytotox inactive | Wnt3a counter inactive
CCc1ccc(-c2cc(C)no2)cc1S(=O)(=O)NCCCN1CCN(c2ccccc2)CC1	none | Gli antag conf inactive | Gli cytotox 29 | Wnt3a counter inactive
Cn1c(CSCc2ccc(F)cc2)nnc1SCC(=O)Nc1nccs1	Gli-Sufu antag 60.5 | Gli antag conf inactive | Gli cytotox inactive | Wnt3a counter inactive
CC(=O)Nc1ccc(-c2csc(N/N=C\c3ccncc3)n2)cc1	none
Cc1cccc(NC(=O)c2ccc(Cl)c(S(=O)(=O)N3CCc4ccccc43)c2)n1	none (no result: aSyn 5UTR inh)
COc1ccccc1NNC(=O)c1cc(C(C)(C)C)nn1Cc1ccccc1	none
COC(=O)C1CCN(C(=O)COC(=O)CSc2ccc(C(N)=O)cc2[N+](=O)[O-])CC1	none
Cc1ccc2c(c1)N(CCC(=O)NCc1ccccn1)C(=O)CO2	none | Gli antag conf inactive | Gli cytotox inactive | Wnt3a counter inactive
COc1ccc(CN2CCSCC2)c(OC)c1C	Gli-Sufu antag 58.9 | Gli antag conf inactive | Gli cytotox inactive | Wnt3a counter inactive
Cc1cccc(NC(=O)Cn2cnc3c(oc4nc5c(cc43)COC(C)(C)C5)c2=O)c1	none
CSCCC(NC(=O)c1ccccc1Cl)C(=O)N1CCN(c2ccccn2)CC1 (centres undefined)	none
COc1ccc(S(=O)(=O)N2CCOCC2)cc1C(=O)N1CCCC1	Gli-Sufu antag 60.9 | Gli antag conf inactive | Gli cytotox inactive | Wnt3a counter inactive
CCOC(=O)C1(CCOc2ccccc2)CCN(Cc2cccc(OC)c2OC)CC1	Gli-Sufu antag 56 | Gli antag conf inactive | Gli cytotox inactive | Wnt3a counter inactive
c1ccc(-c2c[n+]3c(n2-c2ccccc2)CCC3)cc1	Gli-Sufu antag 59.8 | Gli antag conf 68.5 | Gli cytotox inactive | Wnt3a counter inactive
Cc1ccc(Nc2nc(N3CCOCC3)c3ccccc3n2)cc1	none
CC(Oc1ccc(F)cc1)C(=O)Nc1ccccc1C(=O)N1CCCCC1 (centres undefined)	none (no result: aSyn 5UTR inh, CSC inhib)
CCCC(C)C(=O)Nc1nc(C)c(-c2csc(Nc3ccc(Cl)cc3)n2)s1 (centres undefined)	none | Gli antag conf 59.9 | Gli cytotox inactive | Wnt3a counter inactive
N/C(=N/O)c1ccccc1N1CCC(Cc2ccccc2)CC1	Gli-Sufu antag 78 | Gli antag conf 74 | Gli cytotox 36 | Wnt3a counter inactive
COc1ccc(-c2cc3nc[nH]c(=O)c3s2)cc1	none
COc1ccc(CNc2ncnc3c2[nH]c2ccccc23)cc1	none | Gli antag conf 64.0 | Gli cytotox inactive | Wnt3a counter inactive
CCOC(=O)CN1N=C(c2ccc(Cl)s2)CSC1=O	none
COc1ccc2cc3cc(C(=O)NCC4COc5ccccc5O4)oc3nc2c1 (centres undefined)	none (no result: CSC inhib)
CCn1nc(C)c(CNCc2cn[nH]c2-c2cc3ccccc3o2)c1C	none
COc1nc(OC)nc(N2CCC(NC(=O)C(Cc3cccc(OC)c3OC)NC(C)=O)CC2)n1 (centres undefined)	none
Cc1nc(Nc2ccc(F)cc2)nc(Nc2ccc(F)cc2)c1[N+](=O)[O-]	none | Gli antag conf inactive | Gli cytotox inactive | Wnt3a counter 42.2
Cc1ccc(-c2c[n+]3c(n2-c2ccccc2)CCC3)cc1	Gli-Sufu antag 80.1 | Gli antag conf 82.8 | Gli cytotox 34.4 | Wnt3a counter 36.3
CC1CCCC=CC2CC(OC(=O)CN(C)C)CC2C(O)C=CC(=O)O1 (centres undefined)	Gli-Sufu antag 60.3 (no result: aSyn 5UTR inh, Jurkat NFkB inh, CSC inhib, 697 NFkB inh, Mdm2-MdmX inh) | Gli antag conf 86.2 | Gli cytotox 38.0 | Wnt3a counter 88.4
CC(=O)Nc1ccc(S(=O)(=O)N2C3CCCC2CC(NC(=O)C2CCCCC2)C3)cc1 (centres undefined)	Gli-Sufu antag 95 | Gli antag conf inactive | Gli cytotox inactive | Wnt3a counter inactive
COC(=O)CCC(=O)N(C)CC1CCCN(CCc2cccc(C(F)(F)F)c2)C1 (centres undefined)	Gli-Sufu antag 56.2 | Gli antag conf inactive | Gli cytotox inactive | Wnt3a counter inactive
COc1ccc(OC)c(CN2CCCC(CO)C2)c1 (centres undefined)	Gli-Sufu antag 59 | Gli antag conf inactive | Gli cytotox inactive | Wnt3a counter inactive
COc1ccc(OC)c(C(=O)NC(CC(N)=O)c2ccc(NCCN3CCCCC3)c([N+](=O)[O-])c2)c1 (centres undefined)	none
CCC(=O)NC(c1cccs1)c1cc(Cl)c2ccccc2c1O (centres undefined)	none (no result: aSyn 5UTR inh)
Cc1ccc(S(=O)(=O)N(CC(=O)NCCSc2ccccn2)c2cc(C)cc(C)c2)cc1	none | Gli antag conf inactive | Gli cytotox inactive | Wnt3a counter inactive
COc1cccc(C(=O)Nc2cc([N+](=O)[O-])ccc2N2CCN(C)CC2)c1	none (no result: CSC inhib) | Gli antag conf inactive | Gli cytotox inactive | Wnt3a counter inactive
CC(=O)N1CCC(C(=O)N2CCN(S(=O)(=O)c3ccc(Cl)s3)CC2)CC1	Gli-Sufu antag 97.0 | Gli antag conf inactive | Gli cytotox inactive | Wnt3a counter inactive
